Data on eight molecules can be found in ChEMBL document CHEMBL4513135, “CO-ADD screening of IQOG CSIS (Spain) compounds”.

“And” between values parts separate entries of the source, which are not always exact repeats. Identical values can stand only once. Entries with a potency or affinity are not part of this list.

The subject of experiment [1] is Klebsiella pneumoniae. The note with it: Concentration 32 ug.mL-1, ASSAY_TEST Inhibition of Bacterial Growth, detection method Absorption (OD600), MEDIA CAMHB, plate type 384well, NBS, CORNING #3640, time 18 hr.
The test system of experiment [2] is Candida albicans. The note with it: 32 ug/mL.
Experiment [3] deals with Cryptococcus neoformans. Particulars: Concentration 32 ug.mL-1, ASSAY_TEST Inhibition of Fungal Growth, detection method Resazurin, Absorption (OD600-OD570), plate type 384well, NBS, CORNING #3640.

Usually Inhibition stands for the relative decrease from the control value, in per cent. Regarding `COc1ccc2nc(Cl)c(C=O)cc2c1`, the Inhibition was -0.34% and -2.5% in experiment [1] (32 ug/mL); 7.25% and 8.8% in experiment [2]; -8.56% and -8.89% in experiment [3] (32 ug/mL).

Regarding `Cc1ccc(C(O)SNNc2nc(C)nc3c2c(C)nn3-c2ccccc2)cc1` (centres undefined), the figures for the Inhibition in experiment [1], in experiment [2] and in experiment [3] were 11.05%, -0.04% and -5.24%, respectively.

As for `Br.C#CCNCC`, the Inhibition in experiment [1] is 7.82%; in experiment [2] it was 3.14%; in experiment [3] it was -9.78%.

As to `Cc1ccc(C(O)SNNc2ncnc3c2c(C)nn3-c2ccccc2)cc1` (centres undefined), the figures for the Inhibition in experiment [1], in experiment [2] and in experiment [3] were -18.74%, 1.06% and -5.03%, respectively.

For the molecule `COc1nc2nc3c(c(N)c2cc1C#N)CCCC3`, the Inhibition in experiment [1] is 13.26%; in experiment [2], 2.72%; in experiment [3], -84.27%.

In the case of `C#CCNC(=O)c1cc2cc(OCCCC3CCN(Cc4ccccc4)CC3)ccc2[nH]1`, the Inhibition in experiment [1] is 4.92%; in experiment [2] it was 1.71%; in experiment [3], -106.43%.

On to `Cc1ccc(C(O)SNNc2ncnc3c2cnn3-c2ccccc2)cc1` (centres undefined), for which the Inhibition in experiment [1] was 7.03%; in experiment [2], 2.59%; in experiment [3], -4.5%.

Consider `CC(=O)C(=Cc1ccccc1)C(=O)O[C@H]1C[C@H](C)CC[C@H]1C(C)C`, for which the Inhibition in experiment [1] was 13.75%; in experiment [2], 10.8%; in experiment [3] it was -6.7%.
